“And” between values parts separate entries of the source, which are not always exact repeats. Identical values can stand only once. The source made the active and inactive calls.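 Rule for the calls, unless noted: active = compounds whose cell count with miR-34 switched on is under 0.7 times the count with it off; inactive = the rest.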
What was measured:
[1] = test system: Aerobactin synthetase IucA (Klebsiella pneumoniae); test: inhibition of K. pneumoniae IucA enzyme – biochemical, Tocris library, absorbance (AID 1345561; call rule not given here;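 note: 100% = enzyme without compound and 0% = no enzyme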); conditions: purified IucA enzyme assay, absorbance (OD) read-out; stronger effect = lower value;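 tested at 8 µM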
[2] = viability loss with induced miR-34 in A549 – imaging, A549 dox-inducible miR-34, nuclei and caspase counts, primary screen (AID 1347080); conditions: A549 miR-34 inducible, Hoechst nuclei count, 48 h
[3] = galactose survival enhancers in mitochondrial complex I cybrids – cell-based, galactose medium, ATP luminescence, primary screen (AID 1645843;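 active = z-score of at least 1.8 in each of two replicates, scored against plate mean and spread of sample wells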;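 note: positive z means more ATP and so rescue of galactose-driven cybrid death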); conditions: complex I mutant cybrid cells, 72 h, stronger effect = higher value
[4] = P. berghei load reduction in hepatocytes – cell-based, HepG2, luciferase luminescence, HepG2 viability, primary screen (AID 624349; in the data active = parasite load remaining mostly below about 12%, no sharp cut-off; inactive = mostly above about 10%;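 note: 100% = mean of DMSO negative control wells on the same plate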); conditions: P. berghei liver stage in HepG2, luciferase luminescence, concentration not given here; parasite load remaining: stronger effect = lower value; viability: measured here: HepG2 viability without parasites
[5] = measured here: relative caspase fold change +Dox/-Dox
[6] = measured here: total cells with miR-34 induction, stronger effect = lower value
[7] = measured here: total cells without miR-34 induction
[8] = stronger effect = lower value, cell number ratio, induced over uninduced

Row | SMILES | remaining activity [1] | fold change ([2]; stronger effect = lower value) | fold change [2, 5] | cell count [2, 6] | cell count [2, 7] | z-score [3] | fold change [2, 8] | parasite load remaining [4] | viability [4] [%]
1 | c1ccc(CC(c2ccccc2)N2CCCCC2)cc1 (stereo not drawn) | 103% (inactive) | 0.958 (inactive) | 0.814 | 9440 | 9860 | -0.99 (inactive) | – | – | –
2 | C=C(C)[C@@H]1CCC(C)=C[C@H]1c1c(OC)cc(C)cc1OC | 106% (inactive) | – | 0.715 and 0.958 | 5230 and 8980 | 5540 and 9700 | -0.105 (inactive) | 0.943 (inactive) and 0.926 (inactive) | – | –
3 | Ic1cncc(OC[C@@H]2CCN2)c1 | 118% (inactive) | – | 0.549 | 9660 | 10300 | -0.135 (inactive) | 0.934 (inactive) | – | –
4 | CN(C)c1ccc(/C=C2\CCCN=C2c2cccnc2)cc1 | 94.5% (inactive) | – | 1.33 | 8030 | 8480 | -0.4 (inactive) | 0.947 (inactive) | – | –
5 | CCOC(=O)c1ncc2[nH]c3ccc(OCc4ccccc4)cc3c2c1COC | 105% (inactive) | – | 1.71 | 2080 | 2130 | -0.79 (inactive) | 0.974 (inactive) | – | –
6 | Cc1[nH]c2ccc(Cl)cc2c1C1=CCNCC1 | 103% (inactive) | – | 1.4 | 7850 | 8550 | -0.42 (inactive) | 0.919 (inactive) | – | –
7 | NC1(c2ccccc2Cl)CCCCC1=O (stereo not drawn) | 88.2% (inactive) | 0.898 (inactive) | 1.86 | 9020 | 10000 | 1.53 (inactive) | – | – | –
8 | Clc1ccc(C2=CCCC3CCC2N3)cn1 (stereo not drawn) | 101% (inactive) | – | 0.911 | 9190 | 10100 | 0.365 (inactive) | 0.907 (inactive) | – | –
9 | CCC(Oc1ccc(Cl)cc1)C(=O)OC1CC2CCC(C1)N2C (stereo not drawn) | 88.1% (inactive) | – | 1.03 | 8430 | 9270 | -0.285 (inactive) | 0.91 (inactive) | – | –
10 | CC(=O)[C@H]1CC[C@H]2[C@@H]3CCC4C[C@](C)(O)CC[C@]4(C)[C@H]3CC[C@]12C (stereo partly drawn) | 103% (inactive) | 0.92 (inactive) | 1.5 | 8730 | 9490 | -0.285 (inactive) | – | – | –
11 | CCN(CC)CCO[C@H]1CC[C@@]2(C)C(=CC[C@@H]3[C@@H]2CC[C@]2(C)C(=O)CC[C@@H]32)C1 | 113% (inactive) | – | 0.558 and 0.739 | 5320 and 6330 | 5930 and 7220 | -0.79 (inactive) | 0.896 (inactive) and 0.878 (inactive) | – | –
12 | CN1C2CCC1CC(OC(c1ccc(F)cc1)c1ccc(F)cc1)C2 (stereo not drawn) | 99.4% (inactive) | – | 1.19 | 7710 | 7460 | -0.46 (inactive) | 1.03 (inactive) | – | –
13 | CCc1cccc(CC)c1NC1=NCCN1 | 115% (inactive) | – | 1.79 | 8430 | 8850 | -0.02 (inactive) | 0.952 (inactive) | – | –
14 | OC(Cc1ccncc1)C(Cl)(Cl)Cl (stereo not drawn) | 118% (inactive) | – | 0.736 | 9270 | 10100 | -0.53 (inactive) | 0.921 (inactive) | – | –
15 | c1cc(Cc2cnc[nH]2)ccn1 | 105% (inactive) | – | 1.35 | 9560 | 9710 | -0.25 (inactive) | 0.985 (inactive) | – | –
16 | CC1=C(O)C(=O)[C@@H]2O[C@@H]2C1=O | 113% (inactive) | – | 1 | 7990 | 8130 | 0.005 (inactive) | 0.983 (inactive) | – | –
17 | CC(C)(C)NCC(O)COc1cccc2[nH]c(C#N)cc12 (stereo not drawn) | 115% (inactive) | – | 1.8 | 9030 | 9910 | 0.025 (inactive) | 0.911 (inactive) | – | –
18 | CCN1C[C@]2(COC(=O)c3ccccc3N3C(=O)C[C@H](C)C3=O)CC[C@H](OC)[C@]34C2[C@H](OC)[C@](O)([C@H]13)[C@@]1(O)C[C@H](OC)[C@H]2C[C@@H]4[C@@H]1[C@H]2OC | 128% (inactive) | – | 0.834 | 8220 | 8740 | -0.21 (inactive) | 0.94 (inactive) | – | –
19 | CCCN(C/C=C/I)C1CCc2ccc(O)cc2C1 (stereo not drawn) | 102% (inactive) | – | 0.638 | 8360 | 9250 | -0.23 (inactive) | 0.904 (inactive) | – | –
20 | CC(C)n1cnc2c(C(=O)N[C@H]3CN4CCC3CC4)cc(Cl)cc21 | 102% (inactive) | – | 0.88 | 8010 | 8630 | 2.03 (inactive) | 0.928 (inactive) | – | –
21 | CC(C)CC(N)C1(c2ccc(Cl)cc2)CCC1 (stereo not drawn) | 120% (inactive) | 1.01 (inactive) | 1.15 | 7820 | 7770 | -0.615 (inactive) | – | – | –

Row | SMILES | remaining activity [1] | fold change ([2]; stronger effect = lower value) | fold change [2, 5] | cell count [2, 6] | cell count [2, 7] | z-score [3] | fold change [2, 8] | parasite load remaining [4] | viability [4] [%]
22 | Oc1ccc2c3c1O[C@H]1c4oc5ccccc5c4C[C@@]4(O)C(C2)N(CC2CC2)CC[C@]314 | 104% (inactive) | 0.944 (inactive) | 0.874 | 9060 | 9600 | -0.325 (inactive) | – | – | –
23 | CNCCc1cnc[nH]1 | 101% (inactive) | – | 0.943 | 9430 | 9770 | 0.115 (inactive) | 0.965 (inactive) | – | –
24 | CCCN[C@@H]1CCc2c(OC)cccc2[C@@H]1C | 99.1% (inactive) | – | 1.14 | 8780 | 9360 | 0.12 (inactive) | 0.939 (inactive) | – | –
25 | CCC[C@@H]1CC2=CC(=O)CC[C@]2(C)[C@H]2CC[C@@]3(C)[C@@H](CC[C@@]3(O)CCC(=O)O)[C@H]12 | 116% (inactive) | – | 0.977 | 7340 | 7920 | 0.06 (inactive) | 0.926 (inactive) | – | –
26 | O=C1CSC(c2ccccc2Cl)c2cc(Cl)ccc2N1 (stereo not drawn) | 115% (inactive) | 0.848 (inactive) and 0.875 (inactive) | 1.12 and 0.874 | 2450 and 7360 | 2880 and 8400 | -0.095 (inactive) | – | – | –
27 | Oc1ccc2c3c1O[C@H]1c4c(c5ccccc5n4Cc4ccccc4)C[C@@]4(O)C(C2)N(CC2CC2)CC[C@]314 | 94.5% (inactive) | 0.935 (inactive) | 1.27 | 2600 | 2780 | -1.2 (inactive) | – | – | –
28 | C(=C\c1ccccc1)/CN1CCN(CCOC(c2ccccc2)c2ccccc2)CC1 | 119% (inactive) | – | 0.604 | 5420 | 5780 | -1.21 (inactive) | 0.938 (inactive) | – | –
29 | COC(=O)CN1CN(c2ccccc2)C2(CCN(Cc3ccc4ccccc4c3)CC2)C1=O | 120% (inactive) | – | 0.824 | 8960 | 9820 | 0.375 (inactive) | 0.912 (inactive) | – | –
30 | Cn1cc(C(=O)C(=O)N[C@H]2CN3CCC2CC3)c2ccccc21 | 92.5% (inactive) | – | 1.06 | 8410 | 9440 | 0.935 (inactive) | 0.891 (inactive) | – | –
31 | C[C@H](Cc1ccc(OCC(=O)O)cc1)NC[C@H](O)c1cccc(Cl)c1 | 121% (inactive) | – | 0.725 | 7990 | 8500 | -0.27 (inactive) | 0.941 (inactive) | – | –
32 | O[C@H]1[C@H](O)[C@@H](O)CN2CC[C@H](O)[C@H]12 | 107% (inactive) | 0.875 (inactive) and 0.917 (inactive) | 1.02 and 1.4 | 4910 and 9170 | 5610 and 10000 | 0.34 (inactive) | – | – | –
33 | C[C@H](N)Cc1cnc[nH]1 | 92.3% (inactive) | – | 1.13 | 9180 | 9200 | 0.12 (inactive) | 0.997 (inactive) | – | –
34 | CCCCCOc1c(OC)ccc2cc(C(=O)NCc3ccc4c(c3)OCO4)c(=O)[nH]c12 | 107% (inactive) | – | 1.43 | 5450 | 5260 | 0.125 (inactive) | 1.04 (inactive) | – | –
35 | C[C@H](NC[C@H](O)CP(=O)(O)CC1CCCCC1)c1ccc(Cl)c(Cl)c1 | 121% (inactive) | – | 0.73 | 10100 | 10400 | 0.2 (inactive) | 0.971 (inactive) | – | –
36 | O=Cc1cn(Cc2ccc(Cl)cc2)c2ccccc12 | 119% (inactive) | – | 1.34 | 4020 | 4470 | -0.645 (inactive) | 0.901 (inactive) | – | –
37 | Cc1ccc2c(c1)Cc1c(C(=O)NC3CCCCC3)nn(-c3ccc(Cl)cc3Cl)c1-2 | 103% (inactive) | – | 1.35 | 8570 | 8690 | -0.01 (inactive) | 0.986 (inactive) | – | –
38 | CC[N+](CC)(CCCNC1=CC(=O)C(NCCC[N+](CC)(CC)Cc2ccccc2)=CC1=O)Cc1ccccc1 | 81.3% (inactive) | – | 0.768 | 8950 | 9410 | -0.46 (inactive) | 0.951 (inactive) | – | –
39 | O=C1Nc2cc(Cl)c(Cl)cc2N2CCNCC12 (stereo not drawn) | 125% (inactive) | – | 0.693 | 8510 | 8970 | -0.265 (inactive) | 0.949 (inactive) | – | –
40 | CCCN(CCC)[C@@H]1CCc2c(OC)cccc2[C@@H]1C | 103% (inactive) | – | 0.674 | 8420 | 9160 | 0.925 (inactive) | 0.92 (inactive) | – | –
41 | O=C1NC(=O)c2c1c1c3ccccc3[nH]c1c1[nH]c3ccccc3c21 | 93.4% (inactive) | 0.78 (inactive) | 1.58 | 3660 | 4680 | -0.6 (inactive) | – | 79.1% (inactive) | 159

Reference: PubChem BioAssay
